Measured values published in the supplement of paper PMC3898565.
± gives the uncertainty stated by the source.

System: U87
Assay: cell viability relative to vehicle control; higher = less growth inhibition (less active)
Details: 10 µM; 72 h
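Also: viable cell number estimated from Alamar Blue fluorescence read at 560/90, part of a single-dose primary screen of an FDA-approved drug library.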

| Compound | cell viability [%] |
| --- | --- |
| CC(=O)N1CCN(c2ccc(OCC3COC(Cn4ccnc4)(c4ccc(Cl)cc4Cl)O3)cc2)CC1 (centres undefined) [Ketoconazole] | 94.3 ± 13 |
| C[C@H]1COc2c(N3CCN(C)CC3)c(F)cc3c(=O)c(C(=O)O)cn1c23 | 102.8 ± 0.96 |
| Cc1ncc([N+](=O)[O-])n1CC(C)O (centres undefined) [1-(2-Methyl-5-nitro-imidazol-1-yl)-propan-2-ol] | 102.9 ± 0.98 |
| Cc1cccc(Nc2ccncc2S(=O)(=O)NC(=O)NC(C)C)c1 | 124 ± 2.1 |
| C#C[C@]1(O)CC[C@H]2[C@@H]3[C@H](C)CC4=C(CCC(=O)C4)[C@H]3CC[C@@]21C | 106 ± 2.1 |
| COc1ccc2cc([C@H](C)C(=O)O)ccc2c1 | 106 ± 1.4 |
| OC[C@H]1O[C@@H](Oc2cc(O)cc(/C=C/c3ccc(O)cc3)c2)[C@H](O)[C@@H](O)[C@@H]1O | 99.7 ± 3.1 |
| Clc1ccc2c(c1)CCc1cccnc1C2=C1CCNCC1 | 101.5 ± 0.94 |
| CN(C)CCc1c[nH]c2ccc(C[C@H]3COC(=O)N3)cc12 [Zolmitriptan] | 105 ± 1.6 |
| CC(C)C[C@H](NC(=O)[C@@H](O)[C@H](N)Cc1ccccc1)C(=O)O | 97.13 ± 0.56 |
| O=c1c(O[C@@H]2O[C@H](CO)[C@H](O)[C@H](O)[C@H]2O)c(-c2ccc(O)c(O)c2)oc2cc(O)cc(O)c12 | 106 ± 1.8 |
| CC1(C)O[C@@H]2[C@@H](CO[C@@]3(COS(N)(=O)=O)OC(C)(C)O[C@@H]23)O1 | 129 ± 2 |
| COc1ccc(C(=O)NCc2ccc(OCCN(C)C)cc2)cc1OC | 95.8 ± 3.2 |
| COc1cccc2c1C(=O)c1c(O)c3c(c(O)c1C2=O)C[C@@](O)(C(=O)CO)C[C@@H]3O[C@H]1C[C@H](N)[C@H](O)[C@H](C)O1 | 23.5 ± 4 |
| Cc1c(C(=O)NN2CCCCC2)nn(-c2ccc(Cl)cc2Cl)c1-c1ccc(I)cc1 | 106 ± 1.3 |
| COc1ccnc(C[S+]([O-])c2nc3cc(OC(F)F)ccc3[nH]2)c1OC (centres undefined) | 125.2 ± 1.1 |
| Cc1cc2c(s1)Nc1ccccc1N=C2N1CCN(C)CC1 | 108 ± 1.7 |
| CO[C@H]1O[C@@H]2O[C@@]3(C)CC[C@H]4[C@H](C)CC[C@@H]([C@H]1C)[C@@]24OO3 | 107 ± 2.1 |
| C/C=C1\[C@H]2C=C(C)C[C@]1(N)c1ccc(=O)[nH]c1C2 | 106.5 ± 0.73 |
| C[C@@H]1C[C@H]2[C@@H]3CCC4=CC(=O)C=C[C@]4(C)[C@@]3(F)[C@@H](O)C[C@]2(C)[C@H]1C(=O)CO | 106 ± 0.2 |

| Compound | cell viability [%] |
| --- | --- |
| COc1ccc2c3c1O[C@H]1C[C@@H](O)C=C[C@@]31CCN(C)C2 [Galanthamine] | 100 ± 0.85 |
| CCc1ccc(CCOc2ccc(CC3SC(=O)NC3=O)cc2)nc1 (centres undefined) | 105 ± 3.6 |
| O=C(CCNNC(=O)c1ccncc1)NCc1ccccc1 | 107.8 ± 0.97 |
| CN1CCN(CCCN2c3ccccc3Sc3ccc(C(F)(F)F)cc32)CC1 [Trifluoperazine] | 103 ± 0.17 |
| CC1(C)C[C@@H]1C(=O)N/C(=C\CCCCSC[C@H](N)C(=O)O)C(=O)O | 129 ± 3.1 |
| O=[N+]([O-])c1cccc2cn[nH]c12 | 107 ± 1.1 |
| COc1ccc(CC(C)NCC(O)c2ccc(O)c(NC=O)c2)cc1 (centres undefined) | 98.7 ± 1.3 |
| Cc1[nH]c(=O)c(C#N)cc1-c1ccncc1 | 109 ± 2.6 |
| CCN1CC(CCN2CCOCC2)C(c2ccccc2)(c2ccccc2)C1=O (centres undefined) | 104 ± 1.3 |
| COc1ccc(CN2CCN(C(c3ccc(F)cc3)c3ccc(F)cc3)CC2)c(OC)c1OC | 69.3 ± 8.6 |
| CC(COc1ccccc1Cc1ccccc1)N1CCCCC1 (centres undefined) | 102.4 ± 0.48 |
| Nc1c2c(nc3ccccc13)CCCC2 | 110 ± 18 |
| CC(=O)Nc1ccc(CC(=O)O)cc1 | 100 ± 1.1 |
| CN(CCO)CC(O)Cn1cnc2c1c(=O)n(C)c(=O)n2C (centres undefined) | 104.3 ± 0.69 |
| CN1C(=O)CC[C@H]1c1cccnc1 [(-)-Cotinine] | 94.6 ± 10 |
| CCCN1CCCC[C@H]1C(=O)Nc1c(C)cccc1C | 107 ± 1.1 |
| O=C1CC2(CCCC2)CC(=O)N1CCNCC1COc2ccccc2O1 (centres undefined) | 110.4 ± 0.75 |
| CC(=O)OCC(CCn1cnc2cnc(N)nc21)COC(C)=O | 104.2 ± 0.4 |
| COc1cc([C@@H]2c3cc4c(cc3[C@@H](O[C@@H]3O[C@@H]5CO[C@@H](C)O[C@H]5[C@H](O)[C@H]3O)[C@H]3COC(=O)[C@H]23)OCO4)cc(OC)c1O [Etoposide] | 70.5 ± 4.8 |
